Test results as given in PubChem BioAssay (NCATS).
Records with an inconclusive call do not appear. Activity calls are given as the source filed them. Calls come from the whole dose curve; as a rule, active = well fitted inhibition curve with a large enough effect; inconclusive = small, poorly fitted or top-dose-only effect; inactive = flat fitted curve, though single readings scatter.

Legend:
Test in all cases: qHTS profiling for inhibitors of Plasmodium falciparum proliferation (AID 504749); note: nearly all actives have a fitted effect of over 60% in size
Details in all cases: P. falciparum in erythrocytes, SYBR Green DNA, 72 h; series mostly up to 28.7 µM
CP305 = system: CP305
Summary of the method: (§1)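 Each compound contacts P. falciparum-infected red blood cells for 72 h at 37 C; lysis buffer (Tris, EDTA, saponin, Triton X, SYBR Green I) is added and fluorescence measured next morning; values normalized to controls.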

CP315 = system: CP315
Summary of the method: as §1

CP325 = system: CP325
Summary of the method: as §1

CP329 = system: CP329
Summary of the method: as §1

CP335 = system: CP335
Summary of the method: as §1

DFO2036 = system: DFO2036
Summary of the method: as §1

DIV14 = system: DIV14
Summary of the method: as §1

DIV17 = system: DIV17
Summary of the method: as §1

DIV30 = system: DIV30
Summary of the method: as §1

Dd2 = system: Dd2
Summary of the method: as §1

Measured: Potency
Potency is the fitted concentration of half-maximal effect.

C[C@H](CCC(=O)O)[C@H]1CC[C@H]2[C@@H]3CC[C@@H]4C[C@H](O)CC[C@]4(C)[C@H]3C[C@H](O)[C@]12C
inactive: CP305 | CP315 | CP325 | CP329 | CP335 | DFO2036 | DIV14 | DIV17 | DIV30 | Dd2

CC(C)OC(=O)Nc1ccc2nc(-c3cscn3)[nH]c2c1
inactive: CP305 | CP315 | CP325 | CP329 | CP335 | DFO2036 | DIV14 | DIV30 | Dd2

NC(N)=O
inactive: CP305 | CP315 | CP325 | CP329 | CP335 | DFO2036 | DIV17 | DIV30 | Dd2

CO/N=C(/C(=O)N[C@@H]1C(=O)N2C(C(=O)O)=C(COC(N)=O)CS[C@H]12)c1ccco1
inactive: CP305 | CP315 | CP325 | CP329 | CP335 | DFO2036 | DIV14 | DIV30 | Dd2

O=C(OCc1ccccc1)c1cccnc1
inactive: CP305 | CP315 | CP325 | CP329 | CP335 | DFO2036 | DIV17 | DIV30 | Dd2

Cc1cc2nc3c(=O)[nH]c(=O)nc-3n(C[C@H](O)[C@H](O)[C@H](O)COP(=O)(O)OP(=O)(O)OC[C@H]3O[C@@H](n4cnc5c(N)ncnc54)[C@H](O)[C@@H]3O)c2cc1C
inactive: CP305 | CP315 | CP325 | CP329 | CP335 | DFO2036 | DIV14 | DIV17 | Dd2

O=C(O)CC/C=C\CC[C@@H]1[C@@H](N2CCCCC2)[C@@H](O)C[C@@H]1OCc1ccc(-c2ccccc2)cc1
inactive: CP305 | CP315 | CP325 | CP329 | CP335 | DFO2036 | DIV14 | DIV30 | Dd2

CC(=O)Nc1ccc(OC(=O)c2ccccc2O)cc1
inactive: CP305 | CP315 | CP325 | CP329 | CP335 | DFO2036 | DIV14 | DIV17 | DIV30 | Dd2

CC1=C(/C=C/C(C)=C/C=C/C(C)=C/C(=O)Oc2c(C)c(C)c3c(c2C)CC[C@@](C)(CCC[C@H](C)CCC[C@H](C)CCCC(C)C)O3)C(C)(C)CCC1
inactive: CP305 | CP315 | CP325 | CP329 | CP335 | DFO2036 | DIV14 | DIV17 | DIV30 | Dd2

CC(/C=C/C=C(\C)C(=O)O[C@@H]1O[C@H](CO[C@@H]2O[C@H](CO)[C@@H](O)[C@H](O)[C@H]2O)[C@@H](O)[C@H](O)[C@H]1O)=C\C=C\C=C(C)\C=C\C=C(/C)C(=O)O[C@@H]1O[C@H](CO[C@@H]2O[C@H](CO)[C@@H](O)[C@H](O)[C@H]2O)[C@@H](O)[C@H](O)[C@H]1O
inactive: CP305 | CP315 | CP325 | CP329 | CP335 | DFO2036 | DIV17 | DIV30 | Dd2

O=C(O)c1ccc(NC(=O)[C@H](Cc2ccc(O)cc2)NC(=O)c2ccccc2)cc1
inactive: CP305 | CP315 | CP325 | CP329 | CP335 | DFO2036 | DIV14 | DIV17 | DIV30 | Dd2

C=CC(=O)O
inactive: CP305 | CP315 | CP325 | CP329 | CP335 | DFO2036 | DIV17 | DIV30 | Dd2

O=C(O)CCC/C=C\C[C@@H]1[C@@H](/C=C/[C@@H](O)COc2cccc(Cl)c2)[C@H](O)C[C@@H]1O
inactive: CP305 | CP315 | CP325 | CP329 | CP335 | DFO2036 | DIV14 | DIV30 | Dd2

CCSc1ccc2c(c1)N(CCCN1CCN(C)CC1)c1ccccc1S2
inactive: CP305 | CP315 | CP325 | CP329 | CP335 | DFO2036 | DIV30 | Dd2

OCC(O)CO
inactive: CP305 | CP315 | CP325 | CP329 | CP335 | DFO2036 | DIV14 | DIV17 | DIV30 | Dd2

CCCCC/C=C\C/C=C\C/C=C\CCCCC(=O)O
inactive: CP305 | CP315 | CP325 | CP329 | CP335 | DFO2036 | DIV14 | DIV17 | DIV30 | Dd2

C[C@H]1O[C@@H](O[C@H]2[C@@H](O)C[C@H](O[C@H]3[C@@H](O)C[C@H](O[C@H]4CC[C@@]5(C)[C@H](CC[C@@H]6[C@@H]5C[C@@H](O)[C@]5(C)[C@@H](C7=CC(=O)OC7)CC[C@]65O)C4)O[C@@H]3C)O[C@@H]2C)C[C@H](O)[C@@H]1O
inactive: CP305 | CP315 | CP325 | CP329 | CP335 | DFO2036 | DIV17 | DIV30 | Dd2

O=C(O)c1cc(N=Nc2ccc(O)c(C(=O)O)c2)ccc1O
inactive: CP305 | CP315 | CP325 | CP329 | CP335 | DFO2036 | DIV17 | DIV30 | Dd2

CN(C)c1ccc(C(=C2C=CC(=[N+](C)C)C=C2)c2c(O)c(S(=O)(=O)[O-])cc3cc(S(=O)(=O)O)ccc23)cc1
inactive: CP305 | CP315 | CP325 | CP329 | CP335 | DFO2036 | DIV30 | Dd2

CN(C)CCOc1ccc(/C(=C(/CCCl)c2ccccc2)c2ccccc2)cc1
inactive: CP305 | CP315 | CP325 | CP329 | CP335 | DFO2036 | DIV30 | Dd2

CC(C)NCC(O)COc1ccccc1-n1cccc1 (stereo not drawn)
inactive: CP305 | CP315 | CP325 | CP329 | CP335 | DFO2036 | DIV17 | DIV30

COc1ccc2c(=O)c(C)c(-c3ccccc3)oc2c1CN(C)C
inactive: CP305 | CP315 | CP325 | DIV30

C=CCOc1ccc(CC(=O)O)cc1Cl
inactive: CP305 | CP315 | CP325 | CP329 | DFO2036 | DIV14 | DIV17 | DIV30 | Dd2

O=C(Nc1ccc(O)cc1)c1ccccc1O
inactive: CP305 | CP315 | CP325 | CP329 | DFO2036 | DIV14 | DIV17 | Dd2

Cc1ccc(S(=O)(=O)O)cc1C
inactive: CP305 | CP315 | CP325 | CP329 | DFO2036 | DIV14 | DIV17 | DIV30 | Dd2

CCOC(=O)[C@@H](N)CS
inactive: CP305 | CP315 | CP325 | CP329 | DFO2036 | DIV14 | DIV17 | DIV30 | Dd2

O=C(CCCN1CCN2CCCC2C1)c1ccc(F)cc1 (stereo not drawn)
active: Dd2 12.6 µM
inactive: CP305 | CP315 | CP325 | CP329 | CP335 | DFO2036 | DIV30
